High-throughput results as filed in PubChem.
D1 antagonist = Antagonist of Human D 1 Dopamine Receptor: qHTS; AID 504652, 2011; 360,000 compounds, 3.2% hits; HEK293 TREx D1 cells, calcium flux, dopamine EC80; active compounds read low; D(1A) dopamine receptor (Homo sapiens), P21728; activity change, negative = inhibition, % at 10 µM; in the data active = activity change below about -30%
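Inducible Hek293 Trex D1 cells (tetracycline, overnight, 30 C). Calcium dye 30–90 min RT. Antagonist mode: EC80 dopamine added after 180 s compound read.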
TRHR enhancer = qHTS for Small Molecule Agonists and Allosteric Enhancers of Human TRH Receptor: Primary Screen for Enhancers. Thyrotropin-releasing hormone receptor (Homo sapiens), P34981. TRHR cells, fluo-8 calcium fluorescence, EC20 TRH enhancement. enhancement, % at 2 µM. 360,000 compounds, 0.66% hits; in the data active = enhancement above about 30%
Target sequence (P34981 whole entry, looked up): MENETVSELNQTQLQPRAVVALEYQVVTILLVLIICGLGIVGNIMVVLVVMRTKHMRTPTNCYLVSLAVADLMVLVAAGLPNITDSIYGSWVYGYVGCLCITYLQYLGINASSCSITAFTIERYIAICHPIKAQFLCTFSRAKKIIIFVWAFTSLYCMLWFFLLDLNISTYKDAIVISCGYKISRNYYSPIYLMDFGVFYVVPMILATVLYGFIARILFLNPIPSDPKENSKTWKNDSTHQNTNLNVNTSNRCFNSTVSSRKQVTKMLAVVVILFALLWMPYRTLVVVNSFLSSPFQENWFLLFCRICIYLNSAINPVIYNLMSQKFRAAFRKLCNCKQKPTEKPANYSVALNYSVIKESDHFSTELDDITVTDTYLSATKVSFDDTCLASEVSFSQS
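TRHR-expressing cells loaded with fluo-8 calcium dye were read kinetically (ex 480/em 530) during compound addition, then stimulated with an EC20 of TRH (10 nM final). Enhancement of the Gq-mediated intracellular calcium response was scored.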
TRHR ag = qHTS for Small Molecule Agonists and Allosteric Enhancers of Human TRH Receptor: Primary Screen for Agonists. activation, % at 2 µM. Thyrotropin-releasing hormone receptor (Homo sapiens), P34981. TRHR cells, calcium flux fluo-8, FDSS agonist mode. 360,000 compounds, 0.18% hits
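Read-out: compound-evoked intracellular calcium rise in TRHR cells, fluo-8 dye, kinetic FDSS fluorescence at 1 s/cycle following a 10-cycle baseline. Cells cultured overnight before dye loading (30 min–1.5 h, RT).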
D1 potentiator = Potentiators of Human D1 Dopamine Receptor: qHTS; HEK293 TREx D1 cells, calcium flux, dopamine EC20 potentiation; potentiation, % at 10 µM; 360,000 compounds, 0.036% hits; in the data active = potentiation above about 30%
D1 agonist = Allosteric Agonists of the Human D1 Dopamine Receptor: qHTS; HEK293 T-REx D1 cells, calcium flux, agonist mode; activation, % at 2 µM; 360,000 compounds, 1% hits
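Tetracycline-induced HEK293 TREx D1 cells, force-coupled to calcium signalling, were dye-loaded with a no-wash calcium kit. Compound was pin-added after a 10 s baseline. Fluorescence was read kinetically at 1 cycle/s for 180 s, with calcium rises flagged as agonism.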
A number is an active result. The list is not random: actives were taken first. Their share in the collection is about 4.7%. Rule as the data show it, unless noted: active = activation above about 30%; inactive = the rest.

Results for CCOC(=O)c1cc(C#N)c(Oc2ccc(F)cc2)nc1-c1ccccc1 ?
D1 antagonist: -34.7; TRHR enhancer: inactive; TRHR ag: inactive; D1 potentiator: inactive; D1 agonist: inactive

Results for Cc1ccc(NC(=O)Cc2ccc([N+](=O)[O-])cc2)c(Br)c1 ?
D1 antagonist: -44.8; TRHR enhancer: inactive; TRHR ag: inactive; D1 potentiator: inactive; D1 agonist: inactive

What do the screens show for `CCC(=O)n1nc(-c2cccnc2)nc1NCc1ccccc1`?
D1 antagonist: inactive; TRHR enhancer: inactive; TRHR ag: inactive; D1 potentiator: inactive; D1 agonist: inactive

What do the screens show for `COc1cccc(C(=O)OCC(=O)Nc2ccc(N3CCOCC3)cc2)c1`?
D1 antagonist: inactive; TRHR enhancer: inactive; TRHR ag: inactive; D1 potentiator: inactive; D1 agonist: inactive

How did CCOC(=O)c1c(C)oc2ccc(N(C(=O)c3ccncc3)S(=O)(=O)c3ccc(Br)cc3)cc12 do in these assays?
D1 antagonist: -57; TRHR enhancer: inactive; TRHR ag: inactive; D1 potentiator: inactive; D1 agonist: inactive

What do the screens show for `CSc1nc2sc3c(c2c(=O)n1C)CCC3`?
D1 antagonist: -35; TRHR enhancer: inactive; TRHR ag: inactive; D1 potentiator: inactive; D1 agonist: inactive

How did O=C1CN(C(=O)c2ccc(S(=O)(=O)N3CCCCC3)cc2)C(c2ccc(F)cc2)c2cc(Cl)ccc2N1 (stereo unspecified) do in these assays?
D1 antagonist: inactive; TRHR enhancer: inactive; TRHR ag: inactive; D1 potentiator: inactive; D1 agonist: inactive

Results for NC(N)=Nc1cc2ccccc2c2ccccc12 ?
D1 antagonist: -69.9; TRHR enhancer: inactive; TRHR ag: inactive; D1 potentiator: inactive; D1 agonist: inactive

Results for CC(C)Oc1ccc(CNC(=O)c2ccc3c(c2)nc2n3CCOC2)cc1 ?
D1 antagonist: inactive; TRHR enhancer: inactive; TRHR ag: inactive; D1 potentiator: inactive; D1 agonist: inactive

Results for Cc1ccc(NC(=S)NC2CC3CCC(C2)N3Cc2ccco2)cc1C (stereo unspecified) ?
D1 antagonist: -89; TRHR enhancer: inactive; TRHR ag: inactive; D1 potentiator: inactive; D1 agonist: inactive

How did COc1ccc(-c2cc(C(=O)NC(C)c3ccccn3)c3ccccc3n2)cc1OC (stereo unspecified) do in these assays?
D1 antagonist: inactive; TRHR enhancer: inactive; TRHR ag: inactive; D1 potentiator: inactive; D1 agonist: inactive

How did Cc1csc2nc(CNS(=O)(=O)N(C)C)cn12 do in these assays?
D1 antagonist: -72; TRHR enhancer: inactive; TRHR ag: inactive; D1 agonist: inactive

How did O=C(c1ccc(-c2ccccc2)cc1)N1CCN(Cc2ccccn2)CC1 do in these assays?
D1 antagonist: -31; TRHR enhancer: inactive; TRHR ag: inactive; D1 potentiator: inactive; D1 agonist: inactive

Results for CC(=O)c1cccc(NC(=O)C(C)N(C)CC(=O)Nc2ccc(Cl)cc2)c1 (stereo unspecified) ?
D1 antagonist: inactive; TRHR enhancer: inactive; TRHR ag: inactive; D1 potentiator: inactive; D1 agonist: inactive

What do the screens show for `Cn1c2cc(C#N)sc2c2cnn(Cc3ccccc3F)c(=O)c21`?
D1 antagonist: inactive; TRHR enhancer: inactive; TRHR ag: inactive; D1 potentiator: inactive; D1 agonist: inactive

How did Cc1nc(-c2ccc(S(=O)(=O)NCc3ccc(N(C)C)cc3)cc2)co1 do in these assays?
D1 antagonist: inactive; TRHR enhancer: inactive; TRHR ag: inactive; D1 potentiator: inactive; D1 agonist: inactive

Results for Clc1cccc(-n2ncc3c(NCCC4=CCCCC4)ncnc32)c1 ?
D1 antagonist: inactive; TRHR enhancer: inactive; TRHR ag: inactive; D1 potentiator: inactive; D1 agonist: inactive

Results for Cn1c(SCC(=O)NCCNC(=O)CSc2nnc(C(F)(F)F)n2C)nnc1C(F)(F)F ?
D1 antagonist: -32; TRHR enhancer: inactive; TRHR ag: inactive; D1 potentiator: inactive; D1 agonist: inactive
